High-throughput results (PubChem)
This is a sample that favours compounds with a hit; in the whole collection about 3.6% have one here.
Pf apPOL block = Pf-apPOL inhibitors, biochemical, fluorescence. 210,000 tested, 0.25% active. inhibition, % at 10 µM. Recombinant Pf-apPOL, molecular beacon fluorescence, 1.5 h
mHTT CaM bind = mutant huntingtin-calmodulin interaction inhibitors – biochemical, AlphaScreen, primary screen; AlphaScreen His-mHTT/GST-CaM binding, luminescence; 190,000 tested, 3.6% active; P42858; inhibition, % at 15 µM
Numbers stand for hits; i = inactive; nt = no result shown. Cut-off read from the data, not from the text of the source: active = inhibition above about 50%; inactive = the rest.

SMILES | Pf apPOL block | mHTT CaM bind
COc1ccc(N2COc3ccc4c(c3C2)OC(=Cc2cc(OC)c(OC)c(OC)c2)C4=O)cc1 | i | i
Cc1ccc(NS(=O)(=O)c2cc(Br)cc3c2N(C(=O)C2CC2)CC3)cc1F | i | i
N=C1S/C(=C\c2ccc(-c3ccccc3C(=O)O)o2)C(=O)N1c1nccs1 | i | 74
O=C(NCc1cccnc1)c1cccc(C2CCCN(C(=O)Nc3ccccc3)C2)c1 (centres undefined) | i | i
CCOc1ccccc1NC(=O)N1CCCC1c1ccccc1C (centres undefined) | i | i
Cc1cccc(C)c1NC(=O)C(C)Sc1ccc(Cl)cc1 (centres undefined) | i | i
O=C(c1ccccc1)c1cc2c(cc1Cl)OCCO2 | i | i
COc1cc(CN2CCCC2c2cc(C(C)C)no2)ccc1OCC(N)=O (centres undefined) | i | i
Clc1ccc(-c2csc(=Nc3ccccc3)n2CCCN2CCOCC2)cc1 | i | 98
CCCNc1cc(N2CCC(CCC(=O)Nc3ccc4c(c3)OCCO4)CC2)ncn1 | i | i
Cc1cc(C)n(-c2ccc(Nc3ccc(NC(=O)Nc4ccccc4)cc3)nn2)n1 | i | i
O=C(O)c1ccc2nc(-c3cccc(-c4nc5ccc(C(=O)O)cc5[nH]4)c3)[nH]c2c1 | i | nt
O=c1c(C=NCCc2ccccc2)c(NCCc2ccccc2)nc2ccccn12 | i | i
Nc1ccc2nc(/C=C/c3nc4ccc(N)cc4[nH]3)[nH]c2c1 | 80 | 53
O=c1c2ccc(O)cc2oc2cc(O)ccc12 | i | i
CCCc1c(C)c2c(OCC)cc(OCC)cc2oc1=O | i | i
OCCn1c(-c2ccc(Cl)c(Cl)c2)csc1=Nc1ccccc1 | i | 100
Cc1ccc2c(c1)N(C)C(=O)c1cc(NC(=O)c3ccsc3)ccc1O2 | i | i
COc1ccc(C=C2Oc3cc(C)cc(O)c3C2=O)c(OC)c1OC | i | 75
N#CCC(=O)c1ccccc1[N+](=O)[O-] | i | nt
O=C(CSc1ccc(F)cc1)Nc1nnc(C2CC(=O)N(c3ccccc3)C2)o1 (centres undefined) | i | i
CC(=O)OC(C(=O)O)c1ccccc1 (centres undefined) | i | nt
CCOc1ccc(NC(=O)c2cc(OCC)c(OCC)c(OCC)c2)c([N+](=O)[O-])c1 | i | i
CC(C)NC(=O)c1ccc2c(c1)CCN2C(=O)C1CC1 | i | i
O=[N+]([O-])c1ccc(N2CCN(c3ccccc3)CC2)c2ncccc12 | i | i
SMILES | Pf apPOL block | mHTT CaM bind
Cc1noc(COC2CCCN(C(=O)c3ccccn3)C2)n1 (centres undefined) | i | i
CC1Oc2ccccc2C=C1C=CC(=O)c1cccc(O)c1 (centres undefined) | i | 61
COc1cccc(Nc2nc(Cl)ccc2[N+](=O)[O-])c1 | i | 71
Cc1cccc(N2COc3ccc(Cl)cc3C2)c1C | i | 96.0
CC(C)CC(C(=O)N1CCOCC1)N1C(=O)C2C3c4ccccc4C(c4ccccc43)C2C1=O (centres undefined) | i | 55
O=C(Nc1cc(Cl)cc(Cl)c1)c1ccccc1 | i | i
O=C(Oc1ccc2c(c1)OC(=Cc1cccnc1)C2=O)c1ccc(Br)cc1 | i | 76
Fc1ccccc1-c1nc(NCc2ccco2)c2ccccc2n1 | i | i
O=C(Nc1ccc(-c2ccc([N+](=O)[O-])cc2)cc1)c1ccccc1O | i | i
Cc1cc(Cl)ccc1-n1c(CCC(=O)O)ccc1-c1cccs1 | i | 68.0
CCOc1cccc(C(=O)Nc2ccc(NC(=O)c3cccc(C)c3)cc2)c1 | i | i
CC(=O)NC1=NN(C(C)=O)C(c2ccc(OCc3ccccc3)cc2)S1 (centres undefined) | i | 68
O=C(c1cc(-c2ccccc2)n[nH]1)N1CCc2c(nc3cc(-c4ccccc4)[nH]n3c2=O)C1 | i | i
COc1ccc(Cl)cc1NC(=O)N1CCN(c2ccc(-c3ccco3)nn2)CC1 | i | 64.5
COc1ccccc1NC(=O)Nc1nnc(C)s1 | i | i
O=C1OC(c2ccccc2Cl)=N/C1=C\C=C\c1ccccc1 | i | 53
N/C(=N\OC(=O)c1ccc2nsnc2c1)c1ncon1 | i | i
COc1cc2c(cc1OC)C(c1cccc(Cl)c1Cl)CC(=O)N2 (centres undefined) | i | i
Cc1cc(/C=C2\C(=O)NC(=O)N(c3ccccc3)C2=O)c(C)n1-c1cccc([N+](=O)[O-])c1 | i | 59.0
O=C(CSc1cccs1)Nc1nccs1 | nt | i
CC(C)c1ccccc1NC(=O)Cc1csc(Nc2ncccn2)n1 | i | i
COc1ccc(Cl)cc1NC(=O)c1c(NCc2cccnc2)sc2c1CCC(C)C2 (centres undefined) | i | 78
Cc1cc(C(=O)Nc2nnc(-c3ccccc3)s2)c(C)o1 | i | i
CCN1CCN(c2cc(-c3nc(-c4ccccc4)no3)c3ccccc3n2)CC1 | i | 66
O=C(O)c1ccccc1Nc1cc(N2CCOCC2)c2noc3c2c1C(=O)c1ccccc1-3 | i | i
SMILES | Pf apPOL block | mHTT CaM bind
Cc1ccc[n+](C2C(c3ccc([N+](=O)[O-])cc3)C(C#N)=C(S)NC2(O)C2CC2)c1 (centres undefined) | i | 84
COc1ccc(C2c3c(-c4ccccc4)n[nH]c3C(=O)N2c2ccccc2)cc1 (centres undefined) | i | 59
COc1ccc(C(=O)NCc2nc3ccccc3n2Cc2ccccc2F)cc1OC | i | 58
CN(C)c1ccc(CNc2ccc3c(c2)ncn3C)cc1 | i | i
COc1ccc(OC)c(C=C2Oc3cc(C)cc(O)c3C2=O)c1 | i | i
O=[N+]([O-])c1cc(Cl)ccc1NCCCNS(=O)(=O)c1ccccc1 | i | 53
Cc1nc(Nc2ccccn2)sc1C(=O)N1CCN(c2ccccc2F)CC1 | i | 59
Cc1nc2nc(SCc3cc(=O)n4c(C)cccc4n3)nn2c(C)c1Cc1ccccc1Cl | i | i
Cc1ccc2c(c1)C1CC(C)(O2)N(c2ccc(C(=O)O)cc2)C(=O)N1 (centres undefined) | i | i
CCCC(C(=O)O)N1C(=O)C(=CC=Cc2ccco2)SC1=S (centres undefined) | 92 | 84
O=C(Nc1ccc(N2CCOCC2)cc1)c1cn2c(n1)CCCC2 | i | i
Cc1ccc(N2CCN(C(=O)c3ccc(N4CCNC(c5ccccc5)C4)nc3)CC2)cc1 (centres undefined) | i | 73.4
O=C1C=CC(=NS(=O)(=O)c2ccc(Br)cc2)C=C1 | i | i
O=C1/C(=C/c2ccc([N+](=O)[O-])cc2)C=C(c2ccccc2)N1c1ccccc1O | i | i
C=C(C)COc1ccc2c(c1)OC(=Cc1ccccc1F)C2=O | i | i
Cc1ccc(N2C=C(C(=O)N3CCCCC3)S(=O)(=O)c3ccccc32)cc1Cl | i | i
O=[N+]([O-])c1ccc(O)c(C=Nc2ccc(-c3ccccc3)cc2)c1 | i | i
CC(C)CNC(=O)c1ccc2c(=O)n3c(nc2c1)CCCC3 | i | i
Cc1cccc(CCNC(=O)CN2C(=O)/C(=C/c3ccccc3F)Sc3ccccc32)c1 | i | i
COc1ccc(C2C(C(=O)Nc3ccccc3)=C(C)Nc3nc(-c4ccccc4)nn32)c(OC)c1 (centres undefined) | i | i
CCOc1cc(C2C=C(c3ccc(C)cc3)Nc3ncnn32)ccc1OC(F)F (centres undefined) | i | i
Cc1ccc(N2CCN(C(=O)c3ccnc(N4CCNC(c5ccccc5)C4)c3)CC2)cc1 (centres undefined) | i | i
O=[N+]([O-])c1ccc(NC(c2ccccn2)c2ccc3cccnc3c2O)cc1 (centres undefined) | i | 100
COc1ccc(NC(=O)c2cccnc2)cc1 | i | i
O=C(Nc1cccc2cccnc12)c1ccc(OCc2nc(C3CC3)cs2)cc1 | i | i
Cc1ccc(-c2ccc(CN3C(CC(C)C)C(=O)N(Cc4cn(CCC5OCCO5)nn4)CCS3(=O)=O)cc2)cc1 (centres undefined) | i | i
Cc1cccc(-n2ncc3c(N4CCOCC4)ncnc32)c1 | i | i
Cc1ccc(CCNC(=O)CCCc2cn(C)c3ccccc23)cc1 | i | i
